This is an account of results in PMC7862700, “An all-to-all approach to the identification of sequence-specific readers for epigenetic DNA modifications on cytosine”.

Sequence of ELF4 (Q99607 whole entry): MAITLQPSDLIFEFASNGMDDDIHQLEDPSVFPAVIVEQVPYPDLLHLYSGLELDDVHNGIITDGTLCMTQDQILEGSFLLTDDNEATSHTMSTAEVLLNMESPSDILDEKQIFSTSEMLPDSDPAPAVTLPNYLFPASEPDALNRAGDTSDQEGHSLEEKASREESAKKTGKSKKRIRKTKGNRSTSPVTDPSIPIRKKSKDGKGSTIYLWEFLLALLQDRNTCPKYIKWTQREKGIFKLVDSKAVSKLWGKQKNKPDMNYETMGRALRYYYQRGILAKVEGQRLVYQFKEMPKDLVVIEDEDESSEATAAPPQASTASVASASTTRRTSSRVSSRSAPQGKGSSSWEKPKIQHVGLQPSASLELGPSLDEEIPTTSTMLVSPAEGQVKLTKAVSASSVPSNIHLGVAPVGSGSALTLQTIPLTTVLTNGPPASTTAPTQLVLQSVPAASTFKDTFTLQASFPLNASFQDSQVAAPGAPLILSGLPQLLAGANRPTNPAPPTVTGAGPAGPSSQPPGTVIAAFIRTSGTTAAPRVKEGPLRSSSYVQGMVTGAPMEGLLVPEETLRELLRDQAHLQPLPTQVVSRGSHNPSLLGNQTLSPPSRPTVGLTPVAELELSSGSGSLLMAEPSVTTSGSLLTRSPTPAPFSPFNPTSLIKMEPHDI

The first assay concerns the target T1, SPIC (Homo sapiens, UniProt Q8N5J4 1-248).
T1 sequence: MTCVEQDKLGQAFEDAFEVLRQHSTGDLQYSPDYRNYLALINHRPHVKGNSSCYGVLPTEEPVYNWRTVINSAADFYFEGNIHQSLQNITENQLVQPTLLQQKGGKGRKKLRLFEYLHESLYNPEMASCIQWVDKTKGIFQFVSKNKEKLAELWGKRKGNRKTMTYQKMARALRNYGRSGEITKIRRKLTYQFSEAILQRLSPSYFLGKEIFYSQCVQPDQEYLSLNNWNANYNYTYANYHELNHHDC
Nature of the assay: DAPPL (digital affinity profiling via proximity ligation, sequencing); 10 mM Tris-HCl pH 7.5, 50 mM NaCl, 1 mM DTT, 4% glycerol, room temperature, 30 min; GST-TFs on glutathione beads, 16-mer random dsDNA library, 0.1% formaldehyde crosslink after washing; high values mean tight binding. The following applies: protein: recombinant; tags: N-terminal GST; dsDNA, one strand shown. Summed up: (§1)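 Each value of binding signal is a hexamer's read frequency for a factor divided by the same hexamer's frequency in the tag-only sample. Barcoded, bead-captured GST fusions of human transcription factors made in yeast were pooled with that sample and incubated with 200 nmole of a random double-stranded 16-mer DNA library in Tris/NaCl/DTT/glycerol buffer at room temperature for 30 min. Washing, 0.1% formaldehyde crosslinking, proximity ligation, PCR and Illumina NextSeq500 sequencing followed.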
In the case of TACCAT, the binding signal was 1.11 fold enrichment (6-mer frequency, TF over GST control).
On the same count and under the same terms, for GTTCCT the value was 1.96 fold enrichment (6-mer frequency, TF over GST control); for CCGCCT, 1.61 fold enrichment (6-mer frequency, TF over GST control).
Still for that read-out and setting: as for AAATTG, the figure is 1.16 fold enrichment (6-mer frequency, TF over GST control); as for AAAAAG, 1.13 fold enrichment (6-mer frequency, TF over GST control); as for TATTTT, 1.42 fold enrichment (6-mer frequency, TF over GST control).
Still for that read-out and setting: for CTTCGT the value was 1.4 fold enrichment (6-mer frequency, TF over GST control).
As for GTTATT, the binding signal is 1.29 fold enrichment (6-mer frequency, TF over GST control).
With CCTGCT, the binding signal is 1.71 fold enrichment (6-mer frequency, TF over GST control).
Still for that read-out and setting: for CTAGCA the value was 1.11 fold enrichment (6-mer frequency, TF over GST control); for ATGACC, 1.38 fold enrichment (6-mer frequency, TF over GST control); for CTTCCG, 7.54 fold enrichment (6-mer frequency, TF over GST control).
On to AATGAC, for which the binding signal was 1.36 fold enrichment (6-mer frequency, TF over GST control).
As to ACCGAT, the binding signal was 1.33 fold enrichment (6-mer frequency, TF over GST control).
Turning to ATACGA, the binding signal is 1.01 fold enrichment (6-mer frequency, TF over GST control).
On to TCTCGA, for which the binding signal was 1.35 fold enrichment (6-mer frequency, TF over GST control).
Same read-out and setting: for TGACCG the value was 1.68 fold enrichment (6-mer frequency, TF over GST control); for TCTGCA, 1.36 fold enrichment (6-mer frequency, TF over GST control).
Consider TACGAC, for which the binding signal is 1.22 fold enrichment (6-mer frequency, TF over GST control).
The same measure, in the same setting: as for TAAGTA, the figure is 1.25 fold enrichment (6-mer frequency, TF over GST control).
Same read-out and setting: as for GTTCTC, the figure is 1.36 fold enrichment (6-mer frequency, TF over GST control); as for TTTTAA, 1.15 fold enrichment (6-mer frequency, TF over GST control); as for ATGCTT, 1.6 fold enrichment (6-mer frequency, TF over GST control).
The same measure, in the same setting: as for ATCCTG, the figure is 1.19 fold enrichment (6-mer frequency, TF over GST control).
Turning to ACACTT, the binding signal is 1.71 fold enrichment (6-mer frequency, TF over GST control).
On the same count and under the same terms, as for ATTCTC, the figure is 1.15 fold enrichment (6-mer frequency, TF over GST control).
The same measure, in the same setting: as for TCTTTG, the figure is 1.13 fold enrichment (6-mer frequency, TF over GST control); as for CAATTC, 1.16 fold enrichment (6-mer frequency, TF over GST control).
Same read-out and setting: for TAATTT the value was 1.41 fold enrichment (6-mer frequency, TF over GST control).
With ACTGAT, the binding signal was 1.51 fold enrichment (6-mer frequency, TF over GST control).
For TTTTTG, the binding signal was 1.39 fold enrichment (6-mer frequency, TF over GST control).
Still for that read-out and setting: for TTTTCG the value was 1.11 fold enrichment (6-mer frequency, TF over GST control); for TCGACT, 1.41 fold enrichment (6-mer frequency, TF over GST control).
On to TTATGT, for which the binding signal is 1.17 fold enrichment (6-mer frequency, TF over GST control).
Regarding TTATCT, the binding signal is 1.25 fold enrichment (6-mer frequency, TF over GST control).
Consider CCGTTC, for which the binding signal was 1.32 fold enrichment (6-mer frequency, TF over GST control).
Still for that read-out and setting: as for AAACTA, the figure is 1.18 fold enrichment (6-mer frequency, TF over GST control).
Take TACATG: the binding signal is 1.17 fold enrichment (6-mer frequency, TF over GST control).
Take GTTGCT: the binding signal was 1.28 fold enrichment (6-mer frequency, TF over GST control).

The next assay addresses ELF4 (Homo sapiens, UniProt Q99607 1-663). The assay is described as above. The conditions noted are these: protein: recombinant; tags: N-terminal GST; dsDNA, one strand shown. An outline of the steps:
as §1
With TACCAT, the binding signal was 1.22 fold enrichment (6-mer frequency, TF over GST control).
Turning to GTTCCT, the binding signal was 1.6 fold enrichment (6-mer frequency, TF over GST control).
Still for that read-out and setting: as for CCGCCT, the figure is 1.52 fold enrichment (6-mer frequency, TF over GST control).
Regarding AAATTG, the binding signal was 1.27 fold enrichment (6-mer frequency, TF over GST control).
Regarding AAAAAG, the binding signal was 1.26 fold enrichment (6-mer frequency, TF over GST control).
On to TATTTT, for which the binding signal is 1.4 fold enrichment (6-mer frequency, TF over GST control).
Still for that read-out and setting: for CTTCGT the value was 1.29 fold enrichment (6-mer frequency, TF over GST control); for GTTATT, 1.16 fold enrichment (6-mer frequency, TF over GST control).
On the same count and under the same terms, as for CCTGCT, the figure is 1.69 fold enrichment (6-mer frequency, TF over GST control); as for CTAGCA, 1.3 fold enrichment (6-mer frequency, TF over GST control); as for ATGACC, 1.66 fold enrichment (6-mer frequency, TF over GST control).
The same measure, in the same setting: as for CTTCCG, the figure is 7.4 fold enrichment (6-mer frequency, TF over GST control).
For AATGAC, the binding signal is 1.37 fold enrichment (6-mer frequency, TF over GST control).
Still for that read-out and setting: as for ACCGAT, the figure is 1.24 fold enrichment (6-mer frequency, TF over GST control); as for ATACGA, 1.21 fold enrichment (6-mer frequency, TF over GST control); as for TCTCGA, 1.51 fold enrichment (6-mer frequency, TF over GST control).
In the case of TGACCG, the binding signal is 1.47 fold enrichment (6-mer frequency, TF over GST control).
In the case of TCTGCA, the binding signal was 1.42 fold enrichment (6-mer frequency, TF over GST control).
On to TACGAC, for which the binding signal was 1.34 fold enrichment (6-mer frequency, TF over GST control).
On to TAAGTA, for which the binding signal was 1.24 fold enrichment (6-mer frequency, TF over GST control).
In the case of GTTCTC, the binding signal is 1.28 fold enrichment (6-mer frequency, TF over GST control).
With TTTTAA, the binding signal was 1.28 fold enrichment (6-mer frequency, TF over GST control).
Take ATGCTT: the binding signal is 1.3 fold enrichment (6-mer frequency, TF over GST control).
Same read-out and setting: for ATCCTG the value was 1.35 fold enrichment (6-mer frequency, TF over GST control); for ACACTT, 1.55 fold enrichment (6-mer frequency, TF over GST control).
For ATTCTC, the binding signal was 1.35 fold enrichment (6-mer frequency, TF over GST control).
For TCTTTG, the binding signal was 1.17 fold enrichment (6-mer frequency, TF over GST control).
Still for that read-out and setting: as for CAATTC, the figure is 1.31 fold enrichment (6-mer frequency, TF over GST control).
As to TAATTT, the binding signal is 1.36 fold enrichment (6-mer frequency, TF over GST control).
The same measure, in the same setting: for ACTGAT the value was 1.23 fold enrichment (6-mer frequency, TF over GST control); for TTTTTG, 1.45 fold enrichment (6-mer frequency, TF over GST control).
Still for that read-out and setting: for TTTTCG the value was 1.29 fold enrichment (6-mer frequency, TF over GST control); for TCGACT, 1.51 fold enrichment (6-mer frequency, TF over GST control).
Same read-out and setting: for TTATGT the value was 1.38 fold enrichment (6-mer frequency, TF over GST control).
For the sequence TTATCT, the binding signal was 1.25 fold enrichment (6-mer frequency, TF over GST control).
Still for that read-out and setting: as for CCGTTC, the figure is 1.37 fold enrichment (6-mer frequency, TF over GST control); as for AAACTA, 1.33 fold enrichment (6-mer frequency, TF over GST control).
Same read-out and setting: as for TACATG, the figure is 1.29 fold enrichment (6-mer frequency, TF over GST control); as for GTTGCT, 1.27 fold enrichment (6-mer frequency, TF over GST control).

In the next assay the target is T2, ELK4 (Homo sapiens, UniProt P28324-2 1-405).
T2 sequence: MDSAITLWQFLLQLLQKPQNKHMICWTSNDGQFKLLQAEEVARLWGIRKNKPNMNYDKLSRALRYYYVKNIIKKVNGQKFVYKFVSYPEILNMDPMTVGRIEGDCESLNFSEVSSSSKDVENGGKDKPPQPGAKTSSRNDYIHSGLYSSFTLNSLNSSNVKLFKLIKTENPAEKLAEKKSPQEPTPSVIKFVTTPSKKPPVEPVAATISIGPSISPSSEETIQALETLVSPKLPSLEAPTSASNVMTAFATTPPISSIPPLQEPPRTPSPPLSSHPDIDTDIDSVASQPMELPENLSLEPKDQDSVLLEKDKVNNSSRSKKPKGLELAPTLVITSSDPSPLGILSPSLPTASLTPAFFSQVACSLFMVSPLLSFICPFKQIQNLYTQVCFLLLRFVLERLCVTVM
Described as above. The following applies: protein: recombinant; tags: N-terminal GST; dsDNA, one strand shown. Summed up:
as §1
Turning to TACCAT, the binding signal was 1.27 fold enrichment (6-mer frequency, TF over GST control).
On to GTTCCT, for which the binding signal is 1.48 fold enrichment (6-mer frequency, TF over GST control).
The same measure, in the same setting: as for CCGCCT, the figure is 1.45 fold enrichment (6-mer frequency, TF over GST control); as for AAATTG, 1.2 fold enrichment (6-mer frequency, TF over GST control); as for AAAAAG, 1.32 fold enrichment (6-mer frequency, TF over GST control).
For the sequence TATTTT, the binding signal was 1.49 fold enrichment (6-mer frequency, TF over GST control).
For CTTCGT, the binding signal was 1.39 fold enrichment (6-mer frequency, TF over GST control).
As to GTTATT, the binding signal is 1.17 fold enrichment (6-mer frequency, TF over GST control).
The same measure, in the same setting: as for CCTGCT, the figure is 1.73 fold enrichment (6-mer frequency, TF over GST control); as for CTAGCA, 1.25 fold enrichment (6-mer frequency, TF over GST control); as for ATGACC, 1.54 fold enrichment (6-mer frequency, TF over GST control).
Take CTTCCG: the binding signal is 6.22 fold enrichment (6-mer frequency, TF over GST control).
For AATGAC, the binding signal is 1.35 fold enrichment (6-mer frequency, TF over GST control).
As for ACCGAT, the binding signal was 1.15 fold enrichment (6-mer frequency, TF over GST control).
Still for that read-out and setting: as for ATACGA, the figure is 1.08 fold enrichment (6-mer frequency, TF over GST control).
On the same count and under the same terms, for TCTCGA the value was 1.46 fold enrichment (6-mer frequency, TF over GST control); for TGACCG, 1.4 fold enrichment (6-mer frequency, TF over GST control); for TCTGCA, 1.43 fold enrichment (6-mer frequency, TF over GST control).
With TACGAC, the binding signal was 1.3 fold enrichment (6-mer frequency, TF over GST control).
On the same count and under the same terms, for TAAGTA the value was 1.18 fold enrichment (6-mer frequency, TF over GST control); for GTTCTC, 1.27 fold enrichment (6-mer frequency, TF over GST control); for TTTTAA, 1.22 fold enrichment (6-mer frequency, TF over GST control).
As to ATGCTT, the binding signal was 1.45 fold enrichment (6-mer frequency, TF over GST control).
ATCCTG: the binding signal is 1.33 fold enrichment (6-mer frequency, TF over GST control).
For ACACTT, the binding signal is 1.49 fold enrichment (6-mer frequency, TF over GST control).
With ATTCTC, the binding signal is 1.25 fold enrichment (6-mer frequency, TF over GST control).
Still for that read-out and setting: for TCTTTG the value was 1.2 fold enrichment (6-mer frequency, TF over GST control).
Same read-out and setting: as for CAATTC, the figure is 1.25 fold enrichment (6-mer frequency, TF over GST control); as for TAATTT, 1.38 fold enrichment (6-mer frequency, TF over GST control); as for ACTGAT, 1.34 fold enrichment (6-mer frequency, TF over GST control).
Still for that read-out and setting: for TTTTTG the value was 1.5 fold enrichment (6-mer frequency, TF over GST control); for TTTTCG, 1.08 fold enrichment (6-mer frequency, TF over GST control).
Take TCGACT: the binding signal is 1.52 fold enrichment (6-mer frequency, TF over GST control).
The same measure, in the same setting: as for TTATGT, the figure is 1.38 fold enrichment (6-mer frequency, TF over GST control); as for TTATCT, 1.45 fold enrichment (6-mer frequency, TF over GST control).
Still for that read-out and setting: for CCGTTC the value was 1.23 fold enrichment (6-mer frequency, TF over GST control).
The same measure, in the same setting: as for AAACTA, the figure is 1.22 fold enrichment (6-mer frequency, TF over GST control); as for TACATG, 1.24 fold enrichment (6-mer frequency, TF over GST control); as for GTTGCT, 1.33 fold enrichment (6-mer frequency, TF over GST control).
